PubChem BioAssay (Tox21)
Values joined by “and” are separate entries in the source; they are usually repeats but may differ in a detail not shown here. Equal values may be shown once. Records with an inconclusive call do not appear. Active and inactive are the calls of the source. Unless noted, calls come from the whole dose curve; as a rule, active = well fitted curve in the direction sought with a large enough effect in the repeat runs; inconclusive = weak or mixed curves; inactive = no such curve, though single readings can be large; an effect the other way counts as inactive or inconclusive.

Legend:
[1] = qHTS assay to identify small molecule antagonists of the glucocorticoid receptor (GR) signaling pathway - cell viability counter screen (AID 720693); note: nearly all actives have a fitted effect of over 55% in size
[2] = qHTS assay for identifying genotoxic compounds that show differential cytotoxicity against isogenic chicken DT40 cell lines with known DNA damage response pathways - wild type cell line (AID 743012); note: nearly all actives have a fitted effect of over 60% in size; note: potency is the fitted concentration of half-maximal effect
In short: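 Viability of DNA repair-proficient chicken DT40 cells was assessed by CellTiter-Glo luminescence following 40 h compound exposure at 37 C/5% CO2.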

[3] = qHTS assay for identifying genotoxic compounds that show differential cytotoxicity against isogenic chicken DT40 cell lines with known DNA damage response pathways - Rev3 mutant cell line (AID 743014); note: nearly all actives have a fitted effect of over 55% in size; note: potency is the fitted concentration of half-maximal effect
[4] = qHTS assay for identifying genotoxic compounds that show differential cytotoxicity against isogenic chicken DT40 cell lines with known DNA damage response pathways - Rad54/Ku70 mutant cell line (AID 743015); note: nearly all actives have a fitted effect of over 60% in size; note: potency is the fitted concentration of half-maximal effect
[5] = qHTS assay to identify small molecule antagonists of the androgen receptor (AR) signaling pathway using the MDA cell line - cell viability counter screen (AID 743041; note: nearly all actives have a fitted effect of over 45% in size; note: potency is the fitted concentration of half-maximal effect)
In short: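 Cytotoxicity counter screen: MDA-kb2 AR-luc cells, compound + R1881, 16 h, 37C, 0% CO2; CellTiter-Fluor added at 15.5 h, fluorescence read after 30 min.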

[6] = qHTS assay to identify small molecule antagonists of the androgen receptor (AR) signaling pathway - cell viability counter screen (AID 743033; note: nearly all actives have a fitted effect of over 45% in size; note: potency is the fitted concentration of half-maximal effect)
[7] = target: Androgen receptor (Homo sapiens) (UniProt P10275); experiment: qHTS assay to identify small molecule antagonists of the androgen receptor (AR) signaling pathway (AID 743035; active = well fitted inhibition curve with a large enough effect in the signal ratio in the repeat runs, not every such curve was filed as active; the % refers to the signal ratio; note: potency is the fitted concentration of half-maximal effect)
In short: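 Reporter HEK293 cells were exposed to compounds and R1881 overnight (16 h, 37C); beta-lactamase activity was then quantified by FRET fluorescence.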

[8] = target: Androgen receptor (Homo sapiens) (UniProt P10275); experiment: qHTS assay to identify small molecule agonists of the androgen receptor (AR) signaling pathway (AID 743036; active = well fitted activation curve with a large enough effect in the signal ratio in the repeat runs, with a control signal flat, not every such curve was filed as active; the % refers to the signal ratio)
In short: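 Cell-based FRET reporter assay: HEK293 line with a UAS-beta-lactamase construct, compounds added in DMSO, 16 h exposure at 37C, then 2 h substrate step at room temperature and fluorescence intensity read.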

[9] = target: Androgen receptor (Homo sapiens) (UniProt P10275); experiment: qHTS assay to identify small molecule agonists of the androgen receptor (AR) signaling pathway using the MDA cell line (AID 743040; note: nearly all actives have a fitted effect of over 20% in size)
In short: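 Luciferase read-out, ONE-Glo, 30 min RT. Cells: MDA-kb2 AR-luc, MMTV promoter with AR and GR response elements. Compound exposure 16 h, 37C, 0% CO2, after 5 h pre-incubation. qHTS agonist mode.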

[10] = target: Androgen receptor (Homo sapiens) (UniProt P10275); experiment: qHTS assay to identify small molecule antagonists of the androgen receptor (AR) signaling pathway using the MDA cell line (AID 743042; note: nearly all actives have a fitted effect of over 55% in size; note: potency is the fitted concentration of half-maximal effect)
In short: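 MDA-kb2 breast carcinoma cells carrying MMTV-luciferase (AR/GR responsive) were co-treated with compounds and the agonist R1881 for 16 h at 37C. Inhibition read as ONE-Glo luminescence; CellTiter-Fluor fluorescence measured in parallel for cytotoxicity.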

Measured: Potency

Sequence of Androgen receptor (Homo sapiens) (P10275 whole entry, looked up): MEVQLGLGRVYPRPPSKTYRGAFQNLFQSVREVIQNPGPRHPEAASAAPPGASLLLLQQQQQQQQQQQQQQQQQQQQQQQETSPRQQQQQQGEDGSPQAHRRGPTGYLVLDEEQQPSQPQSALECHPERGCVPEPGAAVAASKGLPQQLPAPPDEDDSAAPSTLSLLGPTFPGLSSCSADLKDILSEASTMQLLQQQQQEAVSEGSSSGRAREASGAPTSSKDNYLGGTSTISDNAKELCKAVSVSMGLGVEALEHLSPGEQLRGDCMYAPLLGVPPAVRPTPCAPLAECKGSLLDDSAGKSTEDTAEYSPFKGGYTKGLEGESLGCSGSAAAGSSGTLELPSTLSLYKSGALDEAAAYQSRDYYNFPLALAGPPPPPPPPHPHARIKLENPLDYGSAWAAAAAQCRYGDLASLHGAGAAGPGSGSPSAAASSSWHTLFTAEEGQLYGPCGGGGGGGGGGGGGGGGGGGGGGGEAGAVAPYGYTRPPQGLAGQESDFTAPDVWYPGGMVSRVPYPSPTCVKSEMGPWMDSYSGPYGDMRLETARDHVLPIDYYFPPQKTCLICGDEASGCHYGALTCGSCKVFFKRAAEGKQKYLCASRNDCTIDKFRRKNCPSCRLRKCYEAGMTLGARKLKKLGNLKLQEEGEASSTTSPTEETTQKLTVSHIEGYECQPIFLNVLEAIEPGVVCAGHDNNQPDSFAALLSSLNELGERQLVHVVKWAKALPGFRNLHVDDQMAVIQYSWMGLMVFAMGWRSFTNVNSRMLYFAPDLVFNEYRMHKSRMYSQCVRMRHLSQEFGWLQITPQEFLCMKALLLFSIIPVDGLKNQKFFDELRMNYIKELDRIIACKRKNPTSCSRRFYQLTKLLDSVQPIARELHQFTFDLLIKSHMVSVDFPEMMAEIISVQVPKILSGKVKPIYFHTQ

O=C(OC1CCCCC1)c1ccccc1C(=O)OC1CCCCC1
inactive: [1] | [5]
active: [2] 28.8 µM | [3] 22.9 µM | [4] 25.7 µM

C[C@H]1CNCCc2ccc(Cl)cc21
inactive: [1] | [6] | [5]
active: [2] 26.6 µM | [3] 13.3 µM

COP(=O)(OC)O/C(=C/Cl)c1cc(Cl)c(Cl)cc1Cl
active: [2] 64.6 µM | [3] 28.8 µM | [4] 64.6 µM | [7] 18.4 µM | [10] 72.4 µM
inactive: [1] | [8] | [9] | [5]

COP(=S)(Oc1cc(Cl)c(Br)cc1Cl)c1ccccc1 (configuration not stated)
inactive: [1] | [2] | [3] | [6] | [9] | [5] | [10]

CC(c1ccc(O)cc1)(c1ccc(O)cc1)c1ccc(O)cc1
active: [2] 27.3 µM | [3] 38.6 µM | [4] 54.5 µM
inactive: [1] | [6] | [5]

Nc1nc(N)nc(N)n1
inactive: [1] | [2] | [3] | [4] | [6] | [5]

CC(C)(Cl)[N+](=O)[O-]
inactive: [1] | [2] | [3] | [4] | [6] | [5]

CNP(=O)(OC)Oc1ccc(C(C)(C)C)cc1Cl (configuration not stated)
active: [2] 13.7 µM | [3] 19.3 µM | [4] 21.7 µM
inactive: [1] | [5]

CCCCCCCCOC(=O)c1ccc(C(=O)OCCCCCCCC)c(C(=O)OCCCCCCCC)c1
inactive: [1] | [2] | [3] | [4] | [6] | [5]

COC(C)(C)CCC[C@H](C)C/C=C/C(C)=C/C(=O)OC(C)C
inactive: [1] | [8] | [9]
active: [2] 21.7 µM | [3] 24.3 µM | [4] 19.3 µM

O=C(CBr)OCc1ccccc1
inactive: [1] | [2] | [3] | [4] | [6] | [5]

Clc1cccc(SC2CCNCC2)n1
inactive: [1] | [2] | [3] | [6]

NC(=O)CI
inactive: [1] | [2] | [3] | [6] | [5]

CCCC(=O)Cl
inactive: [1] | [2] | [4] | [6] | [5]

CS/C(C)=N/OC(=O)N(C)SN(C)C(=O)O/N=C(\C)SC
inactive: [1] | [7] | [8] | [9] | [5] | [10]
active: [2] 6.86 µM | [3] 17.2 µM | [4] 15.4 µM

Cl/C=C\Cl
inactive: [1] | [2] | [3] | [4] | [6] | [5]

Nc1nc(=S)[nH][nH]1
active: [3] 48.6 µM
inactive: [1] | [2] | [6] | [5]

O=C1C(Cl)C(CCl)CN1c1cccc(C(F)(F)F)c1 (configuration not stated)
active: [7] 24.5 µM

CC(C)=CCOc1c2occc2cc2ccc(=O)oc12
inactive: [7]

CC(C)(C)C(O)C(Oc1ccc(Cl)cc1)n1cncn1 (configuration not stated)
inactive: [6]
active: [3] 32.5 µM | [4] 45.8 µM

C[N+](C)(C)CCCl
inactive: [2] | [3] | [4] | [6] | [7] | [9] | [5] | [10]

CCCCCC[N+](=O)[O-]
inactive: [1] | [6] | [7] | [8] | [5] | [10]

O=C1NCN(c2ccccc2)C12CCN(CCCOc1ccc(F)cc1)CC2
active: [2] 10.6 µM | [3] 13.3 µM | [4] 16.8 µM
inactive: [6]

NC(=O)C(Cl)(Cl)Cl
inactive: [2] | [3] | [4] | [6] | [5]

CCOP(=S)(OCC)Oc1cc(Cl)c(Br)cc1Cl
inactive: [1] | [6] | [8] | [9] | [5] | [10]

CO/C=C(/C(=O)OC)c1ccccc1COc1cccc(C(F)(F)F)n1
active: [2] 0.0769 µM | [3] 0.0769 µM | [4] 0.0485 µM | [6] 3.46 µM
inactive: [5]

ClP(Cl)(Cl)(Cl)Cl
inactive: [1] | [6] | [5]

IC(I)=C(I)I
inactive: [8] | [9]
active: [2] 0.611 µM | [3] 1.22 µM | [4] 1.22 µM | [6] 12.3 µM | [10] 19.3 µM

COCCOCCO
inactive: [6] | [5]
active: [4] 61.1 µM

O=C(CCl)c1ccc(Cl)cc1Cl
active: [2] 668 nM and 1.72 µM | [3] 1.06 µM and 2.73 µM and 17.1 µM | [4] 944 nM and 2.43 µM
inactive: [6] | [8] | [9] | [5] | [10]

O=C(Nc1ccccc1)Nc1ccnc(Cl)c1
inactive: [9]
active: [2] 17.2 µM | [3] 15.4 µM | [4] 13.7 µM | [6] 38.9 µM | [10] 30.6 µM

N#Cc1cc(I)c(O)c(I)c1
inactive: [9]
active: [3] 68.6 µM | [6] 49 µM

O=C1C(=O)c2cccc3cccc1c23
inactive: [5]
active: [2] 2.73 µM | [3] 1.72 µM | [4] 2.43 µM

CC1(C)CCC(Cc2ccc(Cl)cc2)C1(O)Cn1cncn1 (configuration not stated)
active: [2] 27.3 µM | [3] 15.4 µM | [4] 27.3 µM

OC(c1ccc(Cl)cc1)(c1ccc(Cl)cc1)c1cccnc1
active: [2] 9.69 µM | [3] 8.63 µM | [4] 8.63 µM | [6] 54.9 µM | [7] 34.7 µM | [10] 61.1 µM
inactive: [8] | [9] | [5]

O=C(NC(=O)c1c(F)cccc1F)Nc1cc(Cl)c(Oc2ncc(C(F)(F)F)cc2Cl)c(Cl)c1
inactive: [9] | [5]
active: [2] 1.17 µM | [3] 2.08 µM | [4] 1.65 µM

CC(=O)c1cc2c(cc1C)C(C)(C)C(C)CC2(C)C (configuration not stated)
inactive: [1] | [6] | [5]

O=S1(=O)OC(c2cc(Br)c(O)c(Br)c2)(c2cc(Br)c(O)c(Br)c2)c2ccccc21
inactive: [6] | [9]
active: [2] 31.5 µM | [3] 28.1 µM | [4] 25 µM | [5] 62.8 µM

C=CC[C@]1(O)CC[C@H]2[C@@H]3CCC4=CC(=O)CCC4=C3C=C[C@@]21C
inactive: [6] | [5]
active: [2] 9.44 µM | [3] 16.8 µM | [4] 10.6 µM

COc1nn(CSP(=S)(OC)OC)c(=O)s1
active: [2] 19.3 µM | [3] 45.8 µM | [4] 50.5 µM

C=CC(=O)NCNC(=O)C=C
active: [4] 61 µM
inactive: [1] | [9] | [5] | [10]

CN1C(=O)C(O)N=C(c2ccccc2)c2cc(Cl)ccc21 (configuration not stated)
inactive: [1] | [6] | [5]

CN(C)c1ccc(N(C)C)cc1
inactive: [1] | [6] | [5]

CO/N=C(/C(=O)OC)c1ccccc1COc1ccccc1C
active: [2] 0.611 µM | [3] 0.969 µM | [4] 0.864 µM | [6] 6.92 µM | [10] 27.3 µM
inactive: [9]

CCCN(CC1CC1)c1c([N+](=O)[O-])cc(C(F)(F)F)cc1[N+](=O)[O-]
inactive: [2] | [3] | [4] | [6] | [5]

N#CCC#N
inactive: [1] | [6] | [9] | [5] | [10]

II
inactive: [1] | [6] | [7] | [9] | [5] | [10]

CCCC(Cn1cncn1)c1ccc(Cl)cc1Cl (configuration not stated)
active: [2] 5.45 µM | [3] 6.11 µM | [4] 10.9 µM

CC(C)(OO)c1ccccc1
active: [2] 30.6 µM | [3] 27.3 µM | [4] 17.2 µM
inactive: [6] | [5]

c1cc2ccc3cccc4ccc(c1)c2c34
active: [2] 71.9 µM | [4] 67.9 µM
inactive: [9] | [10]

CCCCC(O)(Cn1cncn1)c1ccc(Cl)cc1Cl (configuration not stated)
active: [2] 15.3 µM | [3] 13.7 µM | [4] 13.7 µM | [6] 48.9 µM | [7] 17.4 µM
inactive: [8] | [9] | [5]

O=C(O)C1(c2ccc3c(c2)OC[C@H](Cc2ccc(-c4ccccc4)cc2)[C@H]3O)CCCC1
active: [2] 61.1 µM | [3] 61.1 µM | [4] 61.1 µM

Clc1cc(C(Cl)(Cl)Cl)cnc1Cl
inactive: [2] | [3] | [4] | [6] | [5]

O=C1c2ccccc2C(=O)C1C(=O)C(c1ccccc1)c1ccccc1
inactive: [1] | [6] | [5]
